Calls of active or inactive are those of the source. Cut-off read from the data, not from the text of the source: active = inhibition above about 30%; inactive = the rest.
test: growth suppression of yeast trafficking mutant, preliminary HTS, modulators of trafficking downstream of Golgi apparatus project, 1536-format plate, OD 615 nm (AID 637); settings: yeast transport mutant growth, absorbance 615 nm, 18 h; hits give high values

inhibition, inactive:
COc1cccc(-n2ccnc2SCC(=O)N2CCc3ccccc32)c1 -3.06%, C=CCc1cc(C(=O)N2CCCCC2)ccc1O 8.2%, CCN(CC)c1ccc(-c2nn3c(-c4cccnc4)nnc3s2)cc1 -7.1%, Cc1ccc(NC(=O)CSc2nnc(-c3ccncc3)n2C)cc1C 25.9%, O=C(Nc1ccc(Br)cc1F)c1sccc1-n1cccc1 -8.67%, Cc1nc(CNS(=O)(=O)c2ccc3c(c2)OCCO3)cs1 9.51%, CCOC(=O)c1[nH]c(C)c(C(=O)NCC2CCCO2)c1C (stereo not given) -0.32%, N#CC1=C(N)N(c2ccccc2)C2=C(C(=O)CCC2)C1c1cccs1 (stereo not given) 0.83%, COc1cccc(C(=O)n2cnnc2N)c1OC -3.49%, COC(=O)c1cc2oc(C)cc2n1CC(=O)Nc1ccc(C)c(C)c1 -7%, O=C(CSCc1cnn(-c2ccccc2)c1-n1cccc1)NCC1CCCO1 (stereo not given) -2.7%, N=c1c(C(=O)NCc2ccc3c(c2)OCO3)cc2c(=O)n3ccccc3nc2n1Cc1cccnc1 -2.3%, Cc1cc(Br)ccc1NC(=O)CCN1C(=O)c2ccncc2C1=O -9.18%, O=C1N2c3ccccc3CCc3cccc(c32)C1(O)C(F)(F)F (stereo not given) 6.56%, Cn1c(SCC(=O)Nc2ccc3c(c2)oc2ccccc23)nnc1-c1ccccc1 5.9%, CCOc1ccc(S(=O)(=O)Nc2cccc(Cl)c2)cc1 -3.28%, Nn1c(CSc2nc3ccccc3o2)nnc1CSc1nc2ccccc2o1 -1.8%, CC1=C(C(=O)OC2CCCCC2)C(c2cccnc2)n2ncnc2N1 (stereo not given) -5.83%, COC(=O)c1ccccc1NC(=O)C1CC(=O)N(c2ccccc2)C1 (stereo not given) 6.77%, O=C(c1ccc2c(c1)OCCO2)C1CCN(C(=O)c2ccc(F)cc2)CC1 -3.11%, Cc1nc(=S)n(-c2ccccc2)[nH]1 -9.35%, CC(C)CC(=O)Nc1ccccc1-c1nnn(CC(=O)N2CCOCC2)n1 -1.77%, O=C(c1ccccc1)N1CCCCC(Sc2nnnn2-c2ccccc2)C1=O (stereo not given) -0.32%, CC(=O)Nc1ccccc1OCc1nnc(-c2cccs2)o1 -3.97%, CCOc1ccc(CN2CCN(c3cc(C)nc4c5c(C)cc(C)nc5nn34)CC2)cc1 -4.36%, CCSc1nnc2c(n1)OC=Nc1ccc(Br)cc1-2 -4.67%, Cc1ccc2nc(SCC(=O)NCc3ccco3)c(C#N)cc2c1 -3.27%, CCN(CC)c1ccc2cc(NC(=O)CCC(=O)O)c(=O)oc2c1 -5.32%, COc1ccc(CN(CC(=O)NCc2ccco2)C(=O)CCC(=O)Nc2nccs2)cc1 -2.13%, CC(=O)c1cccc(NC(=O)N2C3CCC2CC(O)(c2cccnc2)C3)c1 (stereo not given) -5.83%, Cc1nc2scc(-c3cccs3)c2c(=O)n1-n1cccc1 -7.83%, NC1=NC(c2ccc(Br)cc2)n2c(nc3ccccc32)N1 (stereo not given) -6%, CSCC[C@@H](Nc1nc(-c2ccccc2)nc2c1oc1ccccc12)C(=O)O -0.82%, Cc1csc(SCC(=O)NC(=O)NCc2ccccc2)n1 2.3%, CCSc1ncc(C#N)c(=O)[nH]1 -3.28%, CCSc1nnc(NC(=O)CSc2ncccn2)s1 -2.74%, COc1ccc(N2CCN(CCCNC(=O)C3(S(=O)(=O)c4ccc(Cl)cc4)CC3)CC2)cc1 -2.54%, COc1ccc(OC)c(C2=NOC(C(=O)NCCN3CCOCC3)C2)c1 (stereo not given) -3.27%, COc1ccc(CN2CC(C(=O)NCc3ccccn3)CC2=O)cc1 (stereo not given) -4.03%, c1ccc(-n2ncc3c(N4CCCCC4)ncnc32)cc1 -4.17%

Source: PubChem BioAssay
